Bioassay records as filed in PubChem BioAssay.
Shown are actives, neighbours in structure and some others; about 6.2% of the full set was active somewhere.
FMDV inh – antivirals against foot and mouth disease virus; Potency, µM (doses to about 57.9 µM), for inactives: at the highest dose activity change, negative = inhibition, most hits filed as inhibitors; actives 1.2% (n = 410,000); AID 1159524; FMDV antiviral cell-based qHTS; calls by dose curve; tested in HEK293T cells; further: read-out not given here; potency means the concentration at half of the fitted maximal effect; nearly all actives have a fitted effect of over 45% in size
MARV entry inh – blocks Marburg virus binding to or entry into cells | Marburg virus pseudotyped entry inhibition, cell reporter | Potency, µM (doses to about 37.8 µM), inactives show at the highest dose activity change, negative = inhibition, most hits filed as inhibitors | actives 1.8% (n = 300,000) | AID 540276; calls by dose curve; tested in HEK293 cells; further: potency means the concentration at half of the fitted maximal effect
LASV entry inh – inhibitors of Lassa virus binding or cell entry; Lassa virus pseudotype entry inhibition, cell reporter; Potency, µM (titrated, usually from 37.9 µM), for the others: at the highest dose activity change, negative = inhibition, most hits filed as inhibitors; actives 1.2% (n = 300,000); AID 540256; calls by dose curve; tested in HEK293 cells; further: potency means the concentration at half of the fitted maximal effect; nearly all actives have a fitted effect of over 50% in size
HCMV antiviral – human cytomegalovirus inhibition | activity change, negative = inhibition, % at 57.5 µM | actives 4.5% (n = 410,000) | HFF cells, HCMV-luciferase reporter, 72 h; hits give low values; in the data active means activity change below about -60%; inconclusive means no clear call, values can overlap the other calls; inactive means above about -39%
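Two-dose cell screen: HFF monolayers treated with compounds and infected with luciferase-expressing HCMV at 1 PFU/cell, 72 h at 37C, then lysed for luciferase measurement.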
Numbers without * were called inactive; ? = inconclusive; . = not tested or not shown; [ ] = another dose, or the depositor's remark. On the % scale 0 is the no-effect control and ±100 the full control effect.

SMILES | FMDV inh | MARV entry inh | LASV entry inh | HCMV antiviral
CC(C)CCc1noc(CN(C)CCC2CCOCC2)n1 | -17% | 0%[46.1 µM] | -12% | -19
COc1cccc(CNCCSc2nnnn2C)c1OCc1ccc(Cl)cc1 | 0% | 10µM* | -1%[46.1 µM] | ?
Cc1c(C(=O)c2no[n+]([O-])c2C(=O)c2cnn(C)c2C)cnn1C | 40µM* | -2% | 2% | -107*
Cc1nc2c3ccccc3nc(NNC(=O)CCC(=O)NCCN3CCN(c4ccccc4F)CC3)n2n1 | -9% | . | . | .
CCN(CC(=O)Nc1cc(Cl)ccc1C)c1ncnc2sc(C)c(C)c12 | -13% | ? | 0% | -78*
COc1ccc([C@H]2CC(=O)C=C(c3ccccc3)C2)cc1OC | -22% | . | . | 8
COc1ccc(C2c3c(-c4ccccc4O)n[nH]c3C(=O)N2Cc2ccco2)cc1OC (stereo not drawn) | -3% | -14%[46.1 µM] | ? | -31
O=C1CCCC/C=C\C[C@H](CC(=O)N(CCO)Cc2ccccc2)C(=O)N[C@@H](c2ccccc2)CO1 | -17% | . | . | -63*
CCCn1c(=O)c(C(=O)NCc2ccncc2)c(O)c2ccccc21 | -1% | 0% | -1% | -12
CCCCN1C2=C(C(=O)CCC2)C(c2ccc(Cl)c(Cl)c2)C2=C1c1ccccc1C2=O (stereo not drawn) | 5% | ? | 2.3µM* | 6
COC(=O)[C@H]1C[C@@H]1[C@H](NP(=O)(c1ccccc1)c1ccccc1)c1ccccc1 | 2% | -45% | 5% | -11
O=S(=O)(Nc1cccc(-c2ccc3nncn3n2)c1)c1cccs1 | 4% | 7%[46.1 µM] | -2% | 31
CCOC(=O)c1noc(C)c1C(=O)Nc1nc(C)cc(C)n1 | -13% | -17%[46.1 µM] | 18%[46.1 µM] | -12
CCN(CC)CCCn1c(=S)[nH]c2ccc(Cl)cc2c1=O | 4% | -5% | -1% | -8
Cc1cc(O)c(C(C)C)cc1N=Nc1ccccc1C(=O)O | ? | -8%[46.1 µM] | 11% | -21
COc1ccc(CCNC(=O)CSc2ccc(-c3ccco3)nn2)cc1OC | 4% | ? | ? | -63*
NNC(=O)c1[nH]c2ccccc2c1-c1ccccc1 | -20% | . | . | -95*
CNC[C@@H]1OCc2ccccc2-c2ccccc2C(=O)N([C@@H](C)CO)C[C@@H]1C | -10% | . | . | 9
Clc1cccc(Cl)c1Cn1cnc2c(N3CCCCCC3)ncnc21 | . | 4.6µM* | 7.3µM* | -81*
Cc1[nH]c2ccccc2c1/C=N/Nc1nc2ccccc2[nH]1 | 0% | ? | ? | -98*
COc1ccc(S(=O)(=O)n2nc(-c3ccc(Cl)cc3)cc2N)cc1OC | -13% | . | . | ?
c1ccc(-c2nc3cc4ccccc4cc3[nH]2)nc1 | -76% | ? | 2.2µM* | -20
O=[N+]([O-])c1ccc(NCCCNS(=O)(=O)c2ccccc2)cc1 | -21% | ? | -19% | -38
CN(C/N=C(\N)N[N+](=O)[O-])S(=O)(=O)c1ccccc1 | 2% | ? | -1% | ?
O=C(Nc1cccc2ncccc12)c1ccc([N+](=O)[O-])o1 | 8% | ? | ? | -100*
SMILES | FMDV inh | MARV entry inh | LASV entry inh | HCMV antiviral
Cc1ccc(-c2csc3ncnc(NCCC(=O)O)c23)cc1 | -12% | 13%[46.1 µM] | 27%[46.1 µM] | -22
CC(C(=O)Nc1cccc([N+](=O)[O-])c1)N1CCN(C/C=C/c2ccccc2)CC1 (stereo not drawn) | ? | ? | -3% | -10
Cc1cc(OCCOCCNCc2ccccc2)ccc1C(C)C | -26% | . | . | -9
CCCCS(=O)(=O)N1CCN(C(=N)N[N+](=O)[O-])CC1 | -8% | 10%[46.1 µM] | 22% | -62*
CN1/C(=C\C=C2/SC(=S)NC2=O)C(C)(C)c2ccccc21 | ? | . | . | -93*
Clc1ccc(CNc2ncnc3[nH]ncc23)cc1Cl | -21% | 4µM* | 7.1µM* | -34
COC(=O)[C@@]1(Cc2ccc(F)cc2)[C@H]2c3cc(C(=O)N(C)C)n(Cc4nc5ccccc5[nH]4)c3C[C@H]2CN1C(=O)c1ccccc1 | ? | -29% | ? | -31
O=C(c1cccs1)N1CCN(C(=O)c2cccs2)C1=S | 35µM* | ? | ? | ?
c1ccc2cc(Sc3ncnc4c3oc3ccccc34)ccc2c1 | ? | 2% | 7% | -14
COc1ccc(S(=O)(=O)c2c(O)c(C)cc(NC(=O)c3ccccc3)c2C(C)C)cc1 | -2% | -16%[46.1 µM] | -6%[46.1 µM] | -63*
CCOC(=O)C1CCCN(C(=O)c2cc3nc(-c4ccc5c(c4)OCO5)cc(C(F)(F)F)n3n2)C1 (stereo not drawn) | 35µM* | ? | ? | -23
CCOc1cc(C(=O)N2CCc3c([nH]c4ccccc34)C2c2ccccc2)cc(OCC)c1OCC (stereo not drawn) | -2% | . | ? | -19
Cc1ccc(NC(=O)CSc2nc3ccccc3nc2N2CCOCC2)c(C)c1 | -6% | . | . | -71*
CCC(C)Sc1ccc(-c2nc3ccccn3c2NCc2ccccc2)cc1OC (stereo not drawn) | 40µM* | . | . | .
CCOc1cc(/C=C/c2cccc[n+]2C)ccc1OCC(=O)Nc1ccc(C)cc1 | -2% | -22%[46.1 µM] | -25%[46.1 µM] | -95*
CCCn1c(SCC(=O)N2CCCc3ccccc32)nnc1-c1ccco1 | -18% | -2% | -8% | -16
CCOc1cccc(/C=N/NC(=S)Nc2ccccc2[N+](=O)[O-])c1O | 1.8µM* | . | . | -70*
CCc1ccccc1NC(=O)Nc1ccc2snnc2c1 | -1% | 9%[46.1 µM] | ? | -70*
COc1ccc2c(c1)/C(=C/c1cnc[nH]1)C(=O)N2 | 15% | ? | ? | -97*
COc1cc(OC)c(C2Oc3nc(SC)nnc3-c3ccccc3N2C(C)=O)cc1OC (stereo not drawn) | 12% | 5% | . | 12
O=C(Nc1ccccc1-c1ccccc1)c1ccco1 | -4% | -5% | -17% | -11
Cc1ccc(S(=O)(=O)NNC(=O)C2COc3ccccc3O2)cc1C (stereo not drawn) | 0% | . | . | -12
COc1ccc(Cn2c(SCc3ccc(C)cc3)nc3cc(OC)c(OC)cc3c2=N)cc1Cl | 35µM* | 2.8µM* | 10µM* | -99*
COc1ccc(Cn2c(SCc3cc(C)ccc3C)nc3cc(OC)c(OC)cc3c2=N)cc1 | ? | 4.6µM* | 6.5µM* | -23
O=C1CCc2cc(NS(=O)(=O)c3ccccc3)cc3c2N1CCC3 | 13% | -24%[46.1 µM] | ? | 3
SMILES | FMDV inh | MARV entry inh | LASV entry inh | HCMV antiviral
CCCNS(=O)(=O)c1ccc(OCC(=O)N2CCN(Cc3ccccc3)CC2)cc1 | 0% | ? | 18µM* | -37
Cc1cc(N/N=C/c2ccc(O)c(C)c2O)nc(-c2ccccc2O)n1 | -16% | ? | ? | -103*
CCOC(=O)c1c(C)[nH]c(C(=O)OCC(=O)Nc2ccc(Cl)cn2)c1C | -19% | 1% | 6% | -10
COCCCN1C(=O)c2ccc(C(=O)OCC(=O)N3CCN(c4ccccc4)CC3)cc2C1=O | -28% | 5%[46.1 µM] | 6% | ?
Cc1cccc(OCC(=O)Nc2ccc(N3CCN(C(=O)c4ccccc4)CC3)cc2)c1 | 28µM* | ? | -11% | -36
CC(CN1c2ccccc2Sc2ccccc21)N(C)C (stereo not drawn) | -7% | 1.1µM* | ? | 6
CC12CCC3C(CCC4(O)CC(O)CCC34C=NO)C1(O)CCC2C1=COC(=O)C1 (stereo not drawn) | ? | 0.18µM* | 0.25µM* | -98*
O=c1nc2n(c3cccc(Cl)c13)CCCCC2 | 6% | . | . | -24
CC1CC(C)CN(CCCNC(=O)CCC(=O)N2CCOc3ccccc32)C1 (stereo not drawn) | -13% | . | . | -65*
COc1ccccc1N1CCN(C(c2ccccc2)c2nnc(-c3ccccc3Cl)o2)CC1 (stereo not drawn) | 0% | . | -3%[46.1 µM] | 10
